Active and inactive are the calls of the source. Rule for the calls: active = hit-call score of the fitted dose curve at least 0.9, where 1 is the maximum; inactive = score below 0.9.
Each molecule was assayed against Transcription factor Sp1 (Homo sapiens) (UniProt P08047) (assay: ATG_Sp1_CIS: Attagene CIS-FACTORIAL HepG2 Assay for human Specificity Protein 1 (Sp1) (AID 2282961)). Conditions: HepG2 Sp1 cis-reporter transcription, actives raise or lower the signal.
Sequence of Transcription factor Sp1 (Homo sapiens) (P08047 whole entry, looked up): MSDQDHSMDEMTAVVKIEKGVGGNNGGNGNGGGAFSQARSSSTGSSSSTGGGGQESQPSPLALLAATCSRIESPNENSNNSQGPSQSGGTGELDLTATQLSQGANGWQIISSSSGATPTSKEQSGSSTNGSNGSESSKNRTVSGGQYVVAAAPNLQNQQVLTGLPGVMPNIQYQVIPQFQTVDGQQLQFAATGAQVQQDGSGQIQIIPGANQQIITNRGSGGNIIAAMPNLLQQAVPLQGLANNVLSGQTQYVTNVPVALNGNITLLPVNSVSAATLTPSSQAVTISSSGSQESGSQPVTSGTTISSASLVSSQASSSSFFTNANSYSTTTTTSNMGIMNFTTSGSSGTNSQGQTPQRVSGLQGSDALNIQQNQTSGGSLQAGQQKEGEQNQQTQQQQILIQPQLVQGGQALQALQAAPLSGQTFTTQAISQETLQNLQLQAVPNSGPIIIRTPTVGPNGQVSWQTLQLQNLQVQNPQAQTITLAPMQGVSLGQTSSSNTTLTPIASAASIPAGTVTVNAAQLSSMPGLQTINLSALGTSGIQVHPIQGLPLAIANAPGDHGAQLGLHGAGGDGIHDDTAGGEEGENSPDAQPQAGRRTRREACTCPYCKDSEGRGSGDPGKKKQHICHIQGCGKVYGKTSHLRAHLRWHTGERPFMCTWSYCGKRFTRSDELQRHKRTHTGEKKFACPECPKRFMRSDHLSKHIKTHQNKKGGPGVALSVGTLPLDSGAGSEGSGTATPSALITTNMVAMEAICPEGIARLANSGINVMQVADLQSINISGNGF
Procedure, shortened: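 After transient transfection of HepG2 cells with cis-promoter reporter units and 24 h chemical treatment, reporter transcripts were quantified by RT-PCR and capillary electrophoresis fluorescence. Gain- and loss-of-signal fitted against DMSO.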
In the case of `CC(=O)OCCc1ccccc1`, the outcome is reported as “inactive”.
For `CC(=O)OC/C=C(/C)CCC=C(C)C`, the outcome was “inactive”.
With `O=S(=O)(O)c1ccc(N=Nc2c(O)ccc3ccccc23)cc1` the outcome was “inactive”.
In the case of `N=C1C=CC(=C(c2ccc(N)cc2)c2ccc(N)cc2)C=C1`, the outcome is reported as “inactive”.
In the case of `COc1cc(O)c(C(=O)c2ccccc2)cc1S(=O)(=O)O`, the outcome is reported as “inactive”.
`c1ccc2cnccc2c1` was tested, and the outcome was “inactive”.
For `CC1(C)CCC[C@]2(C)[C@H]3CC(=O)O[C@]3(C)CC[C@@H]12`, the outcome was “inactive”.
`C=CC(=O)OCC(C)OCC(C)OCC(C)OC(=O)C=C` (configuration not stated) was tested, and the outcome was “inactive”.
In the case of `Nc1ccc(O)c([N+](=O)[O-])c1`, the outcome is reported as “inactive”.
With `O=C(O)c1cc(O)c2ccccc2c1O` the outcome was “inactive”.
`O=C(Oc1ccccc1)c1ccccc1C(=O)Oc1ccccc1` was tested, and the outcome was “inactive”.
With `CC(=O)CCC1=C(C)CCCC1(C)C` the outcome was “inactive”.
`Oc1ccc(/C=C/c2cc(O)cc(O)c2)cc1` was tested, and the outcome was “inactive”.
With `CCCCNS(=O)(=O)c1ccc(C)cc1` the outcome was “inactive”.
For `Cc1c(C(=O)c2c[nH]n(C)c2=O)ccc(S(C)(=O)=O)c1C1=NOCC1`, the outcome was “inactive”.
With `O=C(Cl)c1ccc(C(=O)Cl)cc1` the outcome was “inactive”.
With `O=C1CCCCCCCCCCC1` the outcome was “inactive”.
In the case of `CCC(=O)C1CC(C(C)C)CC=C1C` (configuration not stated), the outcome is reported as “inactive”.
`O=C(O)CCC(=O)O` was tested, and the outcome was “inactive”.
In the case of `CCCCCCCCCC(C)=O`, the outcome is reported as “inactive”.
`CCCCC(CC)COC(=O)/C=C/c1ccc(OC)cc1` (configuration not stated) was tested, and the outcome was “inactive”.
For `CCCC/C=C/C=C\C=O`, the outcome was “inactive”.
With `CC(CC=O)CC(C)(C)C` (configuration not stated) the outcome was “inactive”.
In the case of `OCCCc1ccccc1`, the outcome is reported as “inactive”.
For `Nc1cccc(N)n1`, the outcome was “inactive”.
For `C=C(C)C(=O)OCC(O)COc1ccc(C(C)(C)c2ccc(OCC(O)COC(=O)C(=C)C)cc2)cc1` (configuration not stated), the outcome was “inactive”.
In the case of `CCCCOC(=O)CCC(C)=O`, the outcome is reported as “inactive”.
For `O=C(OCCc1ccccc1)c1ccccc1`, the outcome was “inactive”.
In the case of `Oc1ccc(-c2ccccc2)c(Cl)c1`, the outcome is reported as “inactive”.
In the case of `CC(C)C(=O)OCCOc1ccccc1`, the outcome is reported as “inactive”.
In the case of `O=C(O)CC(C(=O)O)S(=O)(=O)O` (configuration not stated), the outcome is reported as “inactive”.
For `CC=C(C)C(C)=O`, the outcome was “inactive”.
For `CC1C(C)(C)C2=C(C(=O)CCC2)C1(C)C` (configuration not stated), the outcome was “inactive”.
In the case of `CCCCC(C=O)CC` (configuration not stated), the outcome is reported as “inactive”.
With `COC(=O)c1ccc(C(=O)OC)c(C(=O)OC)c1` the outcome was “inactive”.
In the case of `CC1=CC(C)C(C=O)CC1` (configuration not stated), the outcome is reported as “inactive”.
With `COc1cc(C)ccc1O` the outcome was “inactive”.
